The record followed here is PubChem BioAssay AID504339 (National Center for Advancing Translational Sciences (NCATS), 2011).

Out of some 390,000 compounds screened, about 17,000 (4.4%) were called active. Where a call stands in place of a potency, no number is given. Roughly 8% stayed inconclusive and do not appear here. The call rests on the fitted dose curve; in most records, active means well fitted inhibition curve with a large enough effect; inconclusive means small, poorly fitted or top-dose-only effect; inactive means no such curve, though single readings can be large or run the other way. The sample as a whole holds a higher share of actives than the screen did.
Potency means the concentration at half of the fitted maximal effect.

Lysine-specific demethylase 4A (Homo sapiens), sequence (O75164 whole entry, looked up, the tested form may be a part): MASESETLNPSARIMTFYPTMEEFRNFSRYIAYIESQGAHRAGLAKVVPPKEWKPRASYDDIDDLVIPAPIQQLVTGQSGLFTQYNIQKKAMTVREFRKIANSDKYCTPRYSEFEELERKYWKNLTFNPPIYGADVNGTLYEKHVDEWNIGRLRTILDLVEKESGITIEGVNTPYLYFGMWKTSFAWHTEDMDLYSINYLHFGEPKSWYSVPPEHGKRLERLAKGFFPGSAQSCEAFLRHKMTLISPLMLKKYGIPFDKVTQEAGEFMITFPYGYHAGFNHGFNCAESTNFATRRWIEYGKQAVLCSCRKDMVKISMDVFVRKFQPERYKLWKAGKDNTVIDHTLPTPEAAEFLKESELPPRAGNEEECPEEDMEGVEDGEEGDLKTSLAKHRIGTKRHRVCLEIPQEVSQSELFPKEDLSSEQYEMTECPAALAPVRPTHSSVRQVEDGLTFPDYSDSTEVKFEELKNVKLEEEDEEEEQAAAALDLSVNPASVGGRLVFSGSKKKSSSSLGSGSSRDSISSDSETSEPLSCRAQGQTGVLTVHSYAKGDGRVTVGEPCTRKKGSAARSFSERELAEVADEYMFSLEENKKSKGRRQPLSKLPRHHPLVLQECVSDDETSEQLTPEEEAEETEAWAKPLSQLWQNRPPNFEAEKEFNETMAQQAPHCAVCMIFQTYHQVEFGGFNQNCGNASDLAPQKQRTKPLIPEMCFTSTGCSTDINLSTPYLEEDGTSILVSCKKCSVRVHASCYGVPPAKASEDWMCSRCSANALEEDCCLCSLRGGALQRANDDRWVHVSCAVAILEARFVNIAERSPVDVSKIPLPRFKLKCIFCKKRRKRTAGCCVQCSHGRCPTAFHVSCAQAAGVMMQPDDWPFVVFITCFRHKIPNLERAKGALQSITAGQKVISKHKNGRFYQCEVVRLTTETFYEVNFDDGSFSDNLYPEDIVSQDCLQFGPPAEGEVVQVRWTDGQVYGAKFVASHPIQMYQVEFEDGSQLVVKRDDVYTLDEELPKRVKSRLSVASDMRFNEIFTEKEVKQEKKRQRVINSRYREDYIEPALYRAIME

The test addresses Lysine-specific demethylase 4A (Homo sapiens) (UniProt O75164). Nature of the test: qHTS Assay for Inhibitors of JMJD2A-Tudor Domain. Further: nearly all actives have a fitted effect of over 50% in size. The following applies: AlphaScreen JMJD2A-Tudor / H3K4me3 peptide binding; series mostly up to 114 µM. On the technique in general: Quantitative high-throughput screening tests each substance at several concentrations.
Turning to `COc1ccc(OCCCC(=O)Oc2ccc(OC)cc2)cc1`, the Potency entry is “inactive”. Turning to `Cc1ccc(-n2c(C)cc(/C=C(\C#N)C(=O)NCC3CCCO3)c2C)cc1` (stereo unspecified), the Potency was 50.1 µM (active). Turning to `Cc1oc2ccc(O)c(CN3CCCCC3)c2c1C(=O)Nc1cccc(C(F)(F)F)c1`, the Potency entry is “inactive”. With `C[C@@H]1O[C@@H](OC[C@H]2O[C@@H](Oc3c(-c4ccc(O)cc4)oc4cc(O)cc(O)c4c3=O)[C@H](O)[C@@H](O)[C@@H]2O)[C@H](O)[C@H](O)[C@H]1O`, the Potency entry is “inactive”. Take `CC(OC(=O)c1ccc(Cl)cc1O)C(=O)NCCC1=CCCCC1` (stereo unspecified): the Potency result is “inactive”. Consider `COc1ccc(-c2cc(C(=O)NC(C(=O)O)C(C)C)c(C)o2)cc1OC` (stereo unspecified), for which the Potency entry was “inactive”. With `Cc1ccc(CNC(=O)CCC(=O)N2Cc3ccccc3Oc3ncccc32)cc1`, the Potency result was “inactive”.

Take `COc1ccc(NC(=O)NC2CC3CCCC(C2)N3Cc2ccccc2)cc1` (stereo unspecified): the Potency entry was “inactive”. On to `NC(=O)c1ccc(CN2CCC(Cc3ccccc3)CC2)cc1`, for which the Potency result is “inactive”. Take `O=C(CNC(=O)c1ccc(Cl)cc1Cl)OC(C(=O)Nc1cc(C(F)(F)F)ccc1Cl)c1ccccc1` (stereo unspecified): the Potency result is “inactive”. With `O=c1[nH]c2ccccc2s1`, the Potency entry was “inactive”. For `COc1ccc(Cn2ccn(Cc3cccc(OC)c3)c(=O)c2=O)cc1`, the Potency entry was “inactive”.

In the case of `COC(=O)C1=C(c2ccccc2)c2ccccc2S(=O)(=O)N1CC(=O)Nc1ccccc1C(F)(F)F`, the Potency entry was “inactive”. For the compound `CCOc1cc(-c2nnc(SCC(=O)NC3CCCCC3)nc2-c2ccc(OC)c(OCC)c2)ccc1OC`, the Potency entry is “inactive”.

With `O=C(CSc1nnnn1C1CCCC1)N1CCCCC1`, the Potency entry was “inactive”. Consider `CCCS(=O)(=O)N1CCC(n2c(C(F)(F)F)nc3cccnc32)CC1`, for which the Potency result was “inactive”. For the compound `Cc1ccccc1C(=O)Nc1ccccc1NC(=O)c1ccccc1C`, the Potency entry was “inactive”. With `CCc1ccccc1N1C(=O)C2C3CC(=O)C(c4ccccc43)C2C1=O` (stereo unspecified) the entry was “inactive”; with `O=C1Nc2ccc(Br)cc2/C1=N/N=C/C1=C(N2CCOCC2)C(=C\c2ccccc2)/CC1`, 5.01 µM (active).

As for `C/C(=N\N(C)C)c1ccc(OCCOc2ccc([N+](=O)[O-])cc2)cc1`, the Potency is 44.7 µM (active). For the compound `Cc1ccc(NC(=O)c2oc3ccccc3c2NC(=O)Cc2cccs2)cc1`, the Potency entry was “inactive”.

On to `Cc1cccc(NC(=O)N2CCN(C)c3ncccc32)c1C`, for which the Potency result is “inactive”. With `Oc1c(Cl)cc(Cl)c(Cl)c1Cc1c(O)c(Cl)cc(Cl)c1Cl` the figure was 79.4 µM (active); with `Cc1ccc(Nc2nc3ccccc3nc2-n2nc(C)cc2C)c(Cl)c1`, “inactive”; with `CN1C2CCC1CC(NC(=O)c1ccc([N+](=O)[O-])cc1)C2` (stereo unspecified), “inactive”. `COc1cccc(N2CC(NC(=O)/C=C\c3ccccc3)CC2=O)c1` (stereo unspecified): the Potency entry was “inactive”.
